Consider 40 compounds from PubChem BioAssay (Tox21).

Each structure is given as a SMILES string. Results filed as inconclusive are left out. A call without a number means that no potency is given here. Some compounds were tested as several samples or in several runs, with calls that do not always agree. Active and inactive are the calls of the source. Calls follow the shape of the dose curve; as a rule, active = well fitted inhibition curve with a large enough effect in the repeat runs; inconclusive = weak or mixed curves; inactive = flat fitted curve, though single readings scatter.
Potency is read from the fitted curve at half-maximal effect.

Sequence of Voltage-gated inwardly rectifying potassium channel KCNH2 (Homo sapiens) (Q12809 whole entry, looked up): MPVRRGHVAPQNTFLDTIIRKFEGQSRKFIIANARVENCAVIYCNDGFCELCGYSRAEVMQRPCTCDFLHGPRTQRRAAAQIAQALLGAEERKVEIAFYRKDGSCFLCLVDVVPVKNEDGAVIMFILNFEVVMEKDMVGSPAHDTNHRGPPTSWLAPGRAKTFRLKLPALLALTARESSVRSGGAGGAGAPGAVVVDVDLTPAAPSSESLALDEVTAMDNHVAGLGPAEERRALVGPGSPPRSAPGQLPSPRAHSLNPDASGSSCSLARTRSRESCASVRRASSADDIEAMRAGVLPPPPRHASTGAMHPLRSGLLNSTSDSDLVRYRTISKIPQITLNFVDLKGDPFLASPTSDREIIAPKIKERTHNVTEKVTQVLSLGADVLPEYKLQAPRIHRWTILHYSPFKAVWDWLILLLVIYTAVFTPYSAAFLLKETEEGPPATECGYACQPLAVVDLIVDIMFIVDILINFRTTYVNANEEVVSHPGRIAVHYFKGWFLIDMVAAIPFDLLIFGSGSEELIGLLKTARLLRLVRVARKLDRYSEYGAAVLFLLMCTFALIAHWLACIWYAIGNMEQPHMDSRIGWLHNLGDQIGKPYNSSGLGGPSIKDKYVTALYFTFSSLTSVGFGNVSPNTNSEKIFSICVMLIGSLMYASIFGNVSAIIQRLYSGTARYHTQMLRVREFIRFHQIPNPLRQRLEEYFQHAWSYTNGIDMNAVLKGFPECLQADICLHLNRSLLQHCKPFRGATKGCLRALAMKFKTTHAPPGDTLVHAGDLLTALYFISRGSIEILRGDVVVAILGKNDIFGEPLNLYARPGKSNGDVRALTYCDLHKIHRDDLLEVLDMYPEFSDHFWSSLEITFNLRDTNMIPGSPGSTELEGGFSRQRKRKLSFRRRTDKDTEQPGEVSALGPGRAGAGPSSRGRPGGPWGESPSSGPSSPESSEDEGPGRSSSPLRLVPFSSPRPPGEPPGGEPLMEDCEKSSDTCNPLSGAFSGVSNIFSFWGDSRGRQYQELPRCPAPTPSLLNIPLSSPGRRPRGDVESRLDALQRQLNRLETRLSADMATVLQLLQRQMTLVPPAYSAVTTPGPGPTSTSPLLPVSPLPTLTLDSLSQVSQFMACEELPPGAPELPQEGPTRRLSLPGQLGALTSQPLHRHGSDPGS

This experiment has as its target Voltage-gated inwardly rectifying potassium channel KCNH2 (Homo sapiens) (UniProt Q12809). Description: Human Ether-a-go-go-Related Gene (hERG) channel small molecule antagonists: fluorescence cell-based qHTS assay (AID 1671200). Also: nearly all actives have a fitted effect of over 50% in size. The note with it: hERG-U2OS cells, FluxOR thallium flux fluorescence; series mostly up to 76.8 µM. An excerpt: National Center for Advancing Translational Sciences [NCATS]
U.S. Environmental Protection Agency [EPA]
National Institutes of Environmental Health Sciences [NIEHS]
National Toxicology Program [NTP]
U.S. Food and Drug Administration [FDA]
Mutations in the hERG channel cause Long QT (LQT) syndrome. LQT syndrome is a cardiac disorder which can cause ventricle arrhythmia and sudden death. Additionally, compounds which block the hERG channel can cause acquired LQT syndrome. Several FDA approved drugs have been removed from the market due to their hERG blocking activity. A cell-based hERG channel inhibition assay can be used to screen chemical compounds that inhibit hERG channel. This assay measures hERG channel activity using thallium ions as surrogate ions to measure potassium into the cells.
Tox21 Assay Protocol Summary:
hERG-U2OS cells were resuspended in culture medium and dispensed into 1536-well, black wall/clear-bottom plates at 1000cells/well/3uL using a Multidrop Combi dispenser (Thermo Fisher, Waltham, MA). After plates were incubated at 37 C overnight, 3 uL of Loading Buffer provided by FluxOR II Potassium Ion Channel Assay kit (Thermo, Carlsbad, CA) was added to each well. The assay plates were then incubated at room temperature in the dark for 1h. […] After the assay plates were incubated at room temperature for 10 min, 1 uL of Stimulus Buffer provided by FluxOR II Potassium Ion Channel Assay kit was added into each well and fluorescence intensity (480nm excitation/540nm emission) was continuously measured for 2 min at 1 second intervals using a Functional Drug Screening System (FDSS) 7000EX kinetic plate reader (Hamamatsu, Japan).
In general terms: Block of hERG is tested as a sign of cardiac risk.
Turning to `CC1(C)O[C@@H]2[C@@H](CO[C@@]3(COS(N)(=O)=O)OC(C)(C)O[C@@H]23)O1`, the Potency entry was “inactive”.

Consider `OCCCc1ccccc1`, for which the Potency entry is “inactive”. `Nc1ccc(N=Nc2ccccc2)c(N)n1`: the Potency result was “inactive”. As for `COc1ccccc1NC(=O)CC(C)=O`, the Potency result was “inactive”. Consider `Nc1cccc(N)c1`, for which the Potency result was “inactive”. As to `CC(C)=CCC/C(C)=C/CO`, the Potency result is “inactive”. Next, `Cc1cnc(NC(=O)C2=C(O)c3ccccc3S(=O)(=O)N2C)s1`: “inactive”; `CCOCCO`: “inactive”. Next, `N[C@@H](Cc1c[nH]c2ccc(O)cc12)C(=O)O`: “inactive”; `CC(=O)Oc1ccccc1C(=O)O`: “inactive”; `CCCCCCCCCCCCCCCCCC(=O)OCC(O)CO` (stereo not given): “inactive”. Turning to `COC(=O)c1ccc(C=O)cc1`, the Potency result was “inactive”. With `Cc1cccc2ccccc12`, the Potency result was “inactive”. As for `O=C(OCc1ccccc1)c1ccccc1`, the Potency entry is “inactive”. `CCCCOCCOCCOC(C)=O`: the Potency result was “inactive”. Next, `COC1=CC(=O)C[C@@H](C)[C@]12Oc1c(Cl)c(OC)cc(OC)c1C2=O`: “inactive”. Next, `NC(=O)N/N=C/c1ccc([N+](=O)[O-])o1`: “inactive”; `CCN(CC)CCOC(=O)c1ccc(N)cc1`: “inactive”.

Regarding `CC1=NN(c2ccccc2)C(=O)C1`, the Potency result was “inactive”. Next, `CN(C)Cc1cc(CN(C)C)c(O)c(CN(C)C)c1`: “inactive”. The entry for `C[C@]12C[C@H](O)[C@H]3[C@@H](CCC4=CC(=O)CC[C@@]43C)[C@@H]1CC[C@@H]2C(=O)CO` is “inactive”. Consider `C=C(C)OC(C)=O`, for which the Potency entry is “inactive”. Next, `COc1ccc(O)cc1`: “inactive”; `COc1ccccc1O`: “inactive”; `C=CCOC(=O)CC(C)C`: “inactive”. `CC(C)(C)NCC(O)c1ccc(O)c(CO)c1` (stereo not given): the Potency result is “inactive”. As for `Cc1c(N(C)CS(=O)(=O)O)c(=O)n(-c2ccccc2)n1C`, the Potency entry was “inactive”. Next, `COCC(C)N` (stereo not given): “inactive”; `Cc1ccc(O)c(-n2nc3ccccc3n2)c1`: “inactive”; `NC(N)=NC(N)=NCCc1ccccc1`: “inactive”. Consider `O=C1CCCCCN1`, for which the Potency result was “inactive”.

`O=C(O)CN(CC(=O)O)CC(=O)O`: the Potency entry was “inactive”.

Take `CCCCNC(=O)NS(=O)(=O)c1ccc(N)cc1`: the Potency result is “inactive”. Next, `NC(=O)N1c2ccccc2C=Cc2ccccc21`: “inactive”. As to `N[C@@H](Cc1c[nH]c2ccccc12)C(=O)O`, the Potency entry was “inactive”. The entry for `c1ccc2[nH]c(-c3cscn3)nc2c1` is “inactive”.

`COc1ccc(C(=O)c2ccccc2)c(O)c1`: the Potency was 38.3 µM (active) and inactive. The entry for `O=C(O)Cc1cccc2ccccc12` is “inactive”; for `CC(=O)/C=C/C1=C(C)CCCC1(C)C` it is “inactive”. The entry for `COc1cc2c(c(OC)c1OC)-c1ccc(OC)c(=O)cc1[C@@H](NC(C)=O)CC2` is “inactive”.
